A structure can be active in one record and inactive in another. Activity calls are given as the source filed them. Rule for the calls: active = hit-call score of the fitted dose curve at least 0.9, where 1 is the maximum; inactive = score below 0.9.

This test is described as follows: ATG_SREBP_CIS: Attagene CIS-FACTORIAL HepG2 Assay for human Sterol Regulatory Element Binding (SREBP) (AID 2282962). Particulars: HepG2 Attagene cis-factorial SREBP reporter, mRNA; actives raise or lower the signal. The protocol: ATG_CIS is a cell-based, multiplexed-readout assay that uses HepG2, a human liver cell line, with measurements taken at 24 hours after chemical dosing in a 24-well plate.ATG_SREBP_CIS is one of 52 assay component(s) measured or calculated from the ATG_CIS assay. It is designed to make measurements of mRNA induction, a form of inducible reporter, as detected with fluorescence intensity signals by Reverse transcription polymerase chain reaction (RT-PCR) and Capillary electrophoresis technology.Data from the assay component ATG_SREBP_CIS was analyzed into 1 assay endpoint. This assay endpoint, ATG_SREBP_CIS, was analyzed with bidirectional fitting relative to DMSO as the negative control and baseline of activity. Using a type of inducible reporter, measures of mRNA for gain or loss-of-signal activity can be used to understand the reporter gene at the transcription factor-level as they relate to the gene SREBF1. Furthermore, this assay endpoint can be referred to as a primary readout, because this assay has produced multiple assay endpoints where this one serves a reporter gene function. To generalize the intended target to other relatable targets, this assay endpoint is annotated to the dna binding intended target family, where the subfamily is basic helix-loop-helix leucine zipper.
Human liver HepG2 cells are transiently transfected with multiple reporter transcription units (MRTUs) in 6-well plates using FuGene 6 reagent (Roche; 3 ml FuGene/1 mg DNA). The MRTU constructs are regulated by a cis-regulating element (promoter). […] A major difference between the CIS and TRANS system is that in CIS activities of endogenous TFs are measured, whereas the TRANS assay evaluates changes in activities of exogenous, chimeric NR-Gal4 proteins. […] At the end of 24 hour incubation, total RNA was isolated using TriZol reagent (Invitrogen). The isolated RNA is then reverse-transcribed using oligo(dT) primer and Mo-MLV reverse transcriptase (Invitrogen) with DNAse I (Ambion) treatment for 30 min. The one-tenth of the produced cDNA was amplified by PCR using Taq DNA polymerase (Invitrogen) and two reporter sequence-specific primers. The PCR products were fluorescently labeled by primer extension with 6-arboxyfluorescein (6-FAM) 5'-labeled reporter sequence-specific primer (2 min at 95 C, 20 s at 68 C and 10 min at 72 C) and these products were digested with 5U of HpaI (New England Biolabs) for 2h at 37 C. The fragments were purified using Qiaquick PCR columns (Qiagen), analyzed on an ABI 3130xL genetic analyzer (Applied Biosystems) with peak positions identified by using a set of X-rhodamine (ROX)-labeled MapMarker1000 molecular weight standards (BioVentures). The raw capillary electrophoresis data was processed using Attagraph software (Attagene).
For `CC(=O)CCc1ccc(O)cc1`, the outcome was inactive.

On to `CCCCCC#CC(=O)OC`, for which the outcome was inactive.

As to `CCC(C)(C)C1CCC(OC)CC1` (stereo not given), the compound was classed as inactive.

Turning to `CCCC1CCOC(C)S1` (stereo not given), the call was inactive.

With `CCCCCCCCOC(=O)c1ccc(O)cc1`, the compound was called inactive.

`Cc1cccc(C)c1`: the result was inactive.

With `C=C(C)C(=O)OCCC(C)OC(=O)C(=C)C` (stereo not given), the result was inactive.

On to `CC(=O)c1ccc(C)cc1`, for which the compound was called inactive.

With `C#C[C@]1(O)CC[C@H]2[C@@H]3CCc4cc(O)ccc4[C@H]3CC[C@@]21C`, the compound was called inactive.

For the compound `CC(=O)CC(C)(C)C1CCCCC1`, the call was inactive.

On to `CCC(C)(C)C1CCC(=O)CC1`, for which the outcome was inactive.

On to `CC1=CCC(C(C)C)=CC1`, for which the call was inactive.

As for `CC1=CC(C)C(C=O)C(C)C1` (stereo not given) (tested in a mixture with another compound), the result was inactive.

Consider `CCCCOCCOC(=O)c1ccccc1C(=O)OCCOCCCC`, for which the result was inactive.

For `Cc1cc(O)c(C)c(C)c1O`, the result was inactive.

Take `CC1(C)CC(N)CC(C)(CN)C1` (stereo not given): the call was inactive.

Take `C=CCCCCCCCCC(=O)OCC`: the result was inactive.

Take `CCCCCC1CCC(=O)O1` (stereo not given): the outcome was inactive.

Turning to `C1=COCCC1`, the outcome was inactive.

As for `CC(=O)OCC=C(C)CCC=C(C)CCC=C(C)C`, the compound was called inactive.

As to `C=C(C)C(=O)OCCC[Si](OC)(OC)OC`, the outcome was inactive.

`CC(C)CCCC(C)(C)O`: the compound was called inactive.

`CC12CCC(C1)C(C)(C)C2O` (stereo not given): the outcome was inactive.

Regarding `C=C1CC[C@H]2O[C@]2(C)CC[C@@H]2[C@@H]1CC2(C)C`, the call was inactive.

For the compound `CC(C)COC(=O)c1ccccc1`, the result was inactive.

Consider `CC(CCO)CC(C)(C)C` (stereo not given), for which the result was inactive.

On to `C1COCO1`, for which the compound was called inactive.

As for `CCCCCCOc1ccc(O)cc1`, the outcome was inactive.

Turning to `CC(C)(CO)CO`, the outcome was inactive.

Consider `Cc1ccccc1S`, for which the AC50 – broadly, the concentration giving half of the maximal activity seen – is 41.7 µM (active).

Turning to `C[C@H](CCC(=O)O)[C@H]1CC[C@H]2[C@@H]3CC[C@@H]4C[C@H](O)CC[C@]4(C)[C@H]3CC[C@]12C`, the compound was called inactive.

Take `C=C(C)CCCC(C)CCO` (stereo not given): the outcome was inactive.

Regarding `CCCCCCCCOS(=O)(=O)O`, the call was inactive.

Turning to `CCCC[N+](C)(CCCC)CCCC`, the compound was called inactive.

With `c1ccc2scnc2c1`, the result was inactive.

`CC(=O)OC(C)(C)C`: the outcome was inactive.

`CCCCCCCOC(C)=O`: the compound was classed as inactive.

On to `CC(=O)c1ccc(O)cc1`, for which the compound was called inactive.

Consider `CCC(=O)OC(C)(C)C1CC=C(C)CC1` (stereo not given), for which the result was inactive.

With `CCCCN(CCO)CCO`, the compound was called inactive.

These data come from PubChem BioAssay (EPA / NIEHS).
